Measurements as given in PubChem BioAssay (EPA / NIEHS).
Several values for one entry are separate records, joined by “and”; a condition that tells them apart may be missing. Identical values can stand only once. Activity calls are given as the source filed them. Rule for the calls: active = hit-call score of the fitted dose curve at least 0.9, where 1 is the maximum; inactive = score below 0.9.

read-out: CD69, CD69 (gene 969); assay: BSK_SAg_CD69: BioMAP Diversity Plus: SAg Assay for CD69 Biomarker Activity (AID 2283089); details: primary human HUVEC with PBMC; actives raise or lower the signal
Experimental: BSK_SAg is a cell-based, multiplexed-readout assay that uses umbilical vein endothelium and peripheral blood mononuclear cells, a human vascular primary cell co-culture, with measurements taken at 24 hours after chemical dosing in a 96-well plate.BSK_SAg_CD69 is one of 10 assay component(s) measured or calculated from the BSK_SAg assay. It is designed to make measurements of enzyme-linked immunosorbent assay, a form of binding reporter, as detected with fluorescence intensity signals by Enzyme-linked immunosorbent assay technology.Data from the assay component BSK_SAg_CD69 was analyzed into 1 assay endpoint. This assay endpoint, BSK_SAg_CD69, was analyzed with bidirectional fitting relative to DMSO as the negative control and baseline of activity. Using a type of binding reporter, gain or loss-of-signal activity can be used to understand changes in the signaling as they relate to the gene CD69. Furthermore, this assay endpoint can be referred to as a primary readout, because this assay has produced multiple assay endpoints where this one serves a signaling function. To generalize the intended target to other relatable targets, this assay endpoint is annotated to the cytokine intended target family, where the subfamily is inflammatory factor.
The levels of cell surface (or secreted, indicated by the prefix "s") biomarker endpoints were measured by ELISA. Overt cytotoxicity to cells in confluent adherent cultures (all systems other than the BT system) was assessed by measuring total protein levels using sulforhodamine B (SRB) staining in parallel cultures at the time of biomarker measurements, indicated as SRB endpoints. For proliferation assays for adherent cell types, individual cell types are cultured at sub-confluence and relative cell numbers quantified by SRB staining at time points optimized for each system (48 h: 3C and CASM3C systems; 72 h: BT and HDF3CGF systems; 96 h: SAg system). SRB was performed by staining cells with 0.1% SRB after fixation with 10% TCA and reading wells at 560 nm.Viability and proliferation of PBMC (T cells) was quantified by Alamar Blue reduction for the SAg and BT systems. For PBMC viability (referred to as PBMC Cytotoxicity within the assay endpoint names), cells were plated (75,000/well in a 96-well plate) and then chemical samples added for 1 h before addition of activators, SEB and TSST-1 (20 ng/mL final concentration each). Cells were incubated for 90 h. Then, Alamar Blue (20 uL/well) (Invitrogen, Cat DAL1100) was added for 6 h, and the plates were read with a fluorescence microplate reader at 546/580 nm (excitation/emission). For PBMC proliferation, cells were plated and activated as above but incubated for only 16 h prior to addition of Alamar Blue. Plates were read after 6 h.

| Compound | outcome | AC50 |
| --- | --- | --- |
| CC(C)C1(C)N=C(c2nc3ccccc3cc2C(=O)O)NC1=O (stereo not given) | inactive |  |
| CN(C)C(=S)SSC(=S)N(C)C |  | 28.3 µM (active) |
| O=C(O)COc1nc(Cl)c(Cl)cc1Cl | inactive |  |
| C=CCC1=C(C)C(OC(=O)C2C(C=C(C)C)C2(C)C)CC1=O (stereo not given) |  | 30.1 µM (active) [middle of 4 runs] |
| CCCCC(CC)COC(=O)c1ccccc1C(=O)OCC(CC)CCCC (stereo not given) |  | 5.92 µM (active) |
| N#Cc1nn(-c2c(Cl)cc(C(F)(F)F)cc2Cl)c(N)c1S(=O)C(F)(F)F (stereo not given) |  | 25.6 µM (active) |
| Cc1cc(Cl)ccc1OCC(=O)O | inactive |  |
| Cc1ccc(-c2c(Cl)nc(C#N)n2S(=O)(=O)N(C)C)cc1 |  | 13.9 µM (active) |
| O=C(Nc1ccccc1)Nc1ccnc(Cl)c1 |  | 20 µM (active) |
| CCON=C(CC)C1=C(O)CC(c2c(C)cc(C)cc2C)CC1=O (stereo not given) | inactive |  |
| CCCCNC(=O)OCC#CI |  | 21.9 µM (active) and 15.5 µM (active) |
| OC(c1ccc(Cl)cc1)(c1cncnc1)c1ccccc1Cl (stereo not given) |  | 14.2 µM (active) |
| COc1cnc(OC)n2nc(NS(=O)(=O)c3c(OCC(F)F)cccc3C(F)(F)F)nc12 | inactive |  |
| CNC(=S)S | inactive |  |
| Oc1ccccc1-c1ccccc1 | inactive |  |
| COC(=O)C(C)Oc1ccc(Oc2ccc(Cl)cc2Cl)cc1 (stereo not given) | inactive |  |
| CCCCOC(=O)c1ccccc1C(=O)OCCCC | inactive |  |
| CC(C)Oc1cc(-n2nc(C(C)(C)C)oc2=O)c(Cl)cc1Cl |  | 30.7 µM (active) |
| COC(=O)c1ccccc1C(=O)OC | inactive |  |
| CC1=C(C(=O)Nc2ccccc2)SCCO1 | inactive |  |

| Compound | outcome | AC50 |
| --- | --- | --- |
| Cc1c(F)c(F)c(COC(=O)C2C(/C=C(\Cl)C(F)(F)F)C2(C)C)c(F)c1F (stereo not given) |  | 5.53 µM (active) |
| COc1nc(NC(C)C)nc(NC(C)C)n1 | inactive |  |
| CCNc1nc(Cl)nc(NC(C)C)n1 | inactive |  |
| CO/C=C(/C(=O)OC)c1ccccc1Oc1cc(Oc2ccccc2C#N)ncn1 |  | 12.3 µM (active) [middle of 4 runs] |
| CCCC1COC(Cn2cncn2)(c2ccc(Cl)cc2Cl)O1 (stereo not given) | inactive |  |
| COc1ccc(C(c2ccc(OC)cc2)C(Cl)(Cl)Cl)cc1 |  | 25.4 µM (active) |
| CCOC(=O)C(Cl)Cc1cc(-n2nc(C)n(C(F)F)c2=O)c(F)cc1Cl (stereo not given) | inactive |  |
| COc1nc(C)nc(NC(=O)NS(=O)(=O)c2ccccc2Cl)n1 | inactive |  |
| COC(=O)N(OC)c1ccccc1COc1ccn(-c2ccc(Cl)cc2)n1 |  | 3.97 µM (active) |
| CCNc1nc(Cl)nc(NCC)n1 | inactive |  |
| CCOC(=O)CC(SP(=S)(OC)OC)C(=O)OCC (stereo not given) | inactive |  |
| Fc1ccc(Oc2ccnc3cc(Cl)cc(Cl)c23)cc1 |  | 14.9 µM (active) |
| CCc1nn(C)c(C(=O)NCc2ccc(C(C)(C)C)cc2)c1Cl |  | 3.99 µM (active) |
| C=CC1(C)OC(=O)N(c2cc(Cl)cc(Cl)c2)C1=O (stereo not given) | inactive |  |
| CC(Oc1ccc(Cl)cc1Cl)C(=O)O (stereo not given) | inactive |  |
| O=C(O)c1nc(Cl)ccc1Cl | inactive |  |
| COc1nc(C)nc(NC(=O)NS(=O)(=O)c2ccccc2CCC(F)(F)F)n1 | inactive |  |
| COP(N)(=O)SC (stereo not given) | inactive |  |
| COC(=O)C=C(C)OP(=O)(OC)OC | inactive |  |
| CNC(=O)ON=CC(C)(C)SC | inactive |  |
